aSyn UTR act = Activators working through SNCA 5'UTR binding (MLPCN); hit rate 7.1% among 300,000; activity score, % (tested at 7.5 µM), hits read low; alpha-synuclein 5'UTR reporter, activators screen; AID 1814; in the data active means activity score below about -60%
Starred values were filed as active, the others as inactive. Only a sample is shown.

SMILES | aSyn UTR act
COc1cccc(-c2ccc(SCc3ccccn3)nn2)c1 | -84*
Cc1cnn(-c2cc(N/N=C/c3ccc(F)cc3)ncn2)c1 | -86*
CCN1CCN(c2cc(C)c3cc(NC(=O)c4cccc(OC)c4)ccc3n2)CC1 | -124*
c1ccc2[nH]c(-c3ccc4c(c3)OCO4)nc2c1 | 79
Cc1cc(N2CCN(Cc3cn(C)nc3-c3cccc(Cl)c3)CC2)cc(C)n1 | 72
COc1ccc(C2=Nn3c(nnc3-c3ccccn3)SC2)cc1OC | 56
COc1cccc(NC(=O)c2ccnc(N3CCC(C(=O)NCc4ccccc4OC)CC3)c2)c1 | -95*
Cc1ccc(NC(=O)c2ccc(CN3CCc4ccccc4C3)cc2)cc1 | -101*
Nc1cc(Cl)nc(N/N=C/c2c(O)ccc3ccccc23)n1 | -162*
C=CCNc1oc(-c2ccc(OC)cc2)nc1C#N | -135*
COC(=O)c1c(-c2ccncc2)csc1NC(=O)c1ccoc1C | -120*
C/C(=N\Nc1nc2ccc(Cl)cc2o1)c1ccccc1 | -66*
CCOc1ccccc1CNC(=O)c1cc2oc3ccccc3c2n1C | 51
Nc1c(C(=O)N2CCOCC2)sc2nc3c(cc12)CCCC3 | 76
CC(=O)Nc1cccc(NC(=O)CSc2ncc(-c3ccccc3)[nH]2)c1 | -80*
FC(F)(F)c1cc(-c2ccco2)nc(N2CCN(c3ccccc3)CC2)n1 | -65*
Cc1cc(Cl)ccc1OCC(=O)N1C(C)CCCC1C (stereo not given) | -62*
Nc1nc(Nc2ccccc2F)nc(N2CCCC2)c1[N+](=O)[O-] | -131*
Nc1c(Br)cc2oc(-c3ccccc3)nc2c1Br | -179*
Cc1oc(/N=C/c2ccc3c(c2)OCO3)c(C#N)c1C | -74*
COC(=O)c1ccccc1NC(=O)CSc1nnc(-c2ccc(C)cc2)o1 | -130*
Cn1nnnc1SCc1nnc(-c2ccc(Cl)cc2)o1 | -75*
CCN(CC)S(=O)(=O)c1cccc(C(=O)Nc2cccc(C)c2)c1 | -124*
COc1cc(C(=O)OCC(=O)Nc2cc(C)on2)ccc1OCc1ccccc1Cl | -111*
Cc1cc(-c2ccccc2)n(-c2ccccc2)n1 | -84*
SMILES | aSyn UTR act
O=C(Nc1nc2cc3c(cc2s1)OCO3)C1CC1 | -161*
N#Cc1ccc(C(=O)Nc2nc3ccccc3[nH]2)cc1 | -88*
Cc1ccccc1C(=O)NC(=S)NCCc1ccccc1 | -66*
N/C(=N\OC(=O)Nc1ccccc1)c1ncc([N+](=O)[O-])s1 | -94*
Cc1ccc(NC(=S)Nc2ccccn2)cc1C | -112*
Cc1ccccc1CN1CCN(c2nc3ccccc3s2)CC1 | -146*
COc1ccc(NC(=O)c2cc(C)on2)cc1 | -106*
CC(C)(C)c1ccc(S(=O)(=O)NCC(=O)Nc2ccc(-c3nc4ccccc4s3)cc2)cc1 | -101*
COc1ccc(-c2nc(CCl)cs2)cc1 | -142*
O=C(Nc1ccccc1O)c1ccccc1O | -133*
Oc1ccccc1N=Nc1ccccc1O | 58
COc1cccc2sc(NC(=O)c3ccc(Br)s3)nc12 | -146*
CC(=O)CSc1ccc(-c2nc3cc(C)c(C)cc3[nH]2)cn1 | 121
Nc1ccn([C@@H]2O[C@H](CO)[C@@H](O)C2O)c(=O)n1 (stereo not given in full) | 72
O=C(/C=C/NNC(=O)c1ccc(Cl)cc1)c1ccccc1 | -77*
CC(C)c1ccc(N=C2N=C(N)c3ccccc32)cc1 | -132*
c1ccc(SCc2nc(-c3cccnc3)no2)cc1 | -103*
COc1cccc(-c2nc3sc4c(c3c(=O)[nH]2)CCCCC4)c1 | -267*
CCn1c(C)nc2cc(C(=O)N/N=C(\C)c3ccc(OC)cc3O)ccc21 | 84
O=C(Cc1ccccc1F)Nc1ccccc1-c1ccccc1 | -85*
COc1ccccc1NC(=O)NC(=O)c1ccccc1 | -137*
O=C(Nc1ccccc1O)c1ccc([N+](=O)[O-])cc1 | -70*
CC1CCN(C(=O)c2ccc3ccccc3c2)CC1 | -152*
Cc1ccc(-c2nc(N=Nc3ccc(O)cc3)n[nH]2)cc1 | -182*
O=C(NC(=S)Nc1ncccn1)c1ccc(Cl)cc1Cl | -165*
SMILES | aSyn UTR act
CC(C)(C)C(=O)Nc1nc2ccc(S(C)(=O)=O)cc2s1 | -112*
O=C(N/N=C/c1ccc(Cl)cc1)c1sccc1OCc1ccc(F)cc1 | 73
CCCC(=O)Nc1ccc(N2CCCCC2)cc1 | -116*
CC(=O)Nc1ccc(-n2cc(-c3ccccc3)[nH]c2=S)cc1 | -81*
N/C(=N\OC(=O)c1ccc(Cl)cc1)c1ccc(Cl)cc1 | -122*
COc1ccc2oc(C(=O)NCC3CCCO3)c(C)c2c1 (stereo not given) | -126*
O=C1CC(c2ccc3c(c2)OCO3)Sc2nc3ccccc3n21 (stereo not given) | -160*
C=C[C@@]1(C)CC(=O)[C@]2(O)[C@@]3(C)[C@@H](O)CCC(C)(C)[C@@H]3[C@H](OC(C)=O)[C@H](O)[C@@]2(C)O1 | 66
COc1ccc(-c2csc(NC(=O)CSc3n[nH]c(C)n3)n2)cc1 | -104*
O=C(NCCCn1ccnc1)c1cc(-c2cccs2)on1 | -294*
NC(=O)C1CCN(Cc2ccc(OCc3ccccc3)cc2)CC1 | -95*

Source: PubChem
